# A selection: hits, their analogues and other compounds. The true share with any hit is near 3.4%.
# hgDAF12 agonist = H. glycines DAF-12 receptor agonists, primary screen, cell-based, luminescence, HEK293, GAL4 fusion, UAS-luciferase; Nuclear hormone receptor DAF-12 (Heterodera glycines), GAL4 fusion; HEK293 GAL4-hgDAF12 UAS-luciferase reporter, agonist luminescence; normalized to butyrate control; activation, % at 6.8 µM; actives 1.8% (n = 370,000); AID 687014, 2013;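 active means activation above a cutoff set at the mean of all screened compounds plus 3 SD, cut at about 10% in these data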;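 further: 0% = DMSO wells and 100% = sodium butyrate wells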
# hcDAF-12 act = H. contortus DAF-12 nuclear receptor activators, primary screen, cell-based, luminescence, HEK293, lit1-tk-luc reporter; HEK293 hcDAF-12 lit1-tk-luc reporter; 0% DMSO, 100% Δ7-dafachronic acid; activation, % at 6.8 µM; actives 1.4% (n = 370,000); AID 652067, 2013;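 active means activation above the mean of all tested compounds plus 3 SD, cut at about 5.5% in these data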;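 further: 100% = response to 3 µM Δ7-dafachronic acid high control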
# NF-kB neuron act = activators of NF-kB expression in neurons, primary screen, cell-based, HTS. actives 1.6% (n = 190,000). human neuronal cells, NF-kB reporter expression; stronger effect = higher value. AID 1239, 2008. fold change at 12.5 µM; in the data active means fold change above about 3.3
# ssDAF12 agonist = S. stercoralis DAF-12 nuclear receptor activators, primary screen, cell-based, luminescence, HEK293, GRIP1 co-expression, lit1-tk-luc; Nuclear hormone receptor DAF-12 (Strongyloides stercoralis); HEK293 ssDAF-12/GRIP1 lit1-tk-luc reporter; % of 3 µM dafachronic acid response; activation, % at 6.8 µM; actives 1% (n = 370,000); AID 652126, 2013;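 active means activation above the mean over all tested compounds plus 3 SD, cut at about 0.9% in these data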;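 further: 0% = DMSO-only wells and 100% = 3 µM delta7-dafachronic acid wells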
# APP 5'UTR act = activators of APP 5'UTR luciferase reporter, primary screen, SH-SY5Y cells; activation, % at 2 µM; actives 1% (n = 190,000); AID 1276, 2008; SH-SY5Y APP 5'UTR luciferase reporter, luminescence; zero percent = DMSO vehicle wells;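 active means activation above a set limit, based on mean plus 3 SD of controls, cut at about 140% in these data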
# LXRb hcDAF ctr = LXR agonists, Gal4 luciferase reporter, confirmation, counter-screen for hcDAF-12 agonist project, cell-based, luminescence, HEK293, H. contortus campaign; shares compounds with hcDAF-12 act; HEK293 Gal4-LXR tk-luc reporter, 24 h; normalized: DMSO 0%, positive control 100%; activation, % at 6.8 µM; 3,400 tested, under 10 active;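 active means mean percent activation of the reporter above a cutoff set as the average over tested compounds plus their standard deviation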
# Target sequence (P55055 whole entry, looked up, the tested form may be a part): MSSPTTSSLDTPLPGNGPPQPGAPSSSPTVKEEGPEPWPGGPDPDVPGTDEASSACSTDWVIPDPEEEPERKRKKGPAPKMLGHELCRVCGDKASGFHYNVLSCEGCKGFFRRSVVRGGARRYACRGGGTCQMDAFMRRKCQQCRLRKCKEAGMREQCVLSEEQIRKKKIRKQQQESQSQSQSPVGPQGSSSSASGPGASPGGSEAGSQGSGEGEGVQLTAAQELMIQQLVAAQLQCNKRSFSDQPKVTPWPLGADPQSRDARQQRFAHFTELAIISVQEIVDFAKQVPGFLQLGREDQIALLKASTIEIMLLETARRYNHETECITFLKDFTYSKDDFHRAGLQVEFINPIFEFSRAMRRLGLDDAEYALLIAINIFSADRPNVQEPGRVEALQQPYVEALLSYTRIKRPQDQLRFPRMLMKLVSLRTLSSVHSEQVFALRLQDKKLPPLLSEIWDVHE
# hcDAF12 conf = H. contortus DAF-12 receptor agonists, confirmation, cell-based, luminescence, HEK293, lit1-tk-luc, triplicate. shares compounds with hcDAF-12 act. HEK293 hcDAF-12 lit1-tk-luc reporter; % of Δ7-dafachronic acid response. activation, % at 6.8 µM. actives 61% (n = 3,400). AID 743032, 2013;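 active means mean activation across triplicate tests above the threshold derived from the earlier primary screen, cut at about 5.5% in these data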;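 further: 0% = DMSO only wells and 100% = 3 µM Δ7-dafachronic acid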
# The depositor's hits bear a star; . = no result shown.
SMILES,hgDAF12 agonist,hcDAF-12 act,NF-kB neuron act,ssDAF12 agonist,APP 5'UTR act,LXRb hcDAF ctr,hcDAF12 conf
CN(C)c1ccc(-c2nc3ccccc3c(=O)[nH]2)cc1,14.6*,10.5*,.,0.8,.,2.2,12.4*
COC(=O)[C@@]12CCCCC3=C1N(CCC3)C(=O)[C@H]2CC(=O)N1CCOCC1,-0.2,-2.8,.,-1.3,.,.,.
O=C(Nc1ccc2c(c1)OCO2)c1cc(C2CCCCN2C(=O)CCc2ccccc2)on1 (centres undefined),0.3,-0.9,.,-0.9,.,.,.
COc1ccc2nc(NC(=O)Nc3ccccc3OC)sc2c1,8.8,1.8,.,-0.2,.,.,.
Cc1cc(Br)cn2c(Cc3ccccc3)c(-c3cccc(Cl)c3)nc12,3.1,7.0*,.,0.2,.,-0.1,1.5
COc1ccc(NS(=O)(=O)NC(=O)c2c(C)n(C)c3ccccc23)cc1,6.0,7.3*,.,-0.5,.,-0.2,1.2
CC(=O)Cc1nsc(Nc2ccc(F)cc2)n1,2.9,0.2,1.18,-1.7,-4.9,.,.
O=C(O)c1ccc(N/N=C/c2cccc3cccnc23)cc1,13.1*,8.1*,.,2.0*,.,1.3,7.9*
S=C1NC2(CCCC2)Nc2ccccc21,3.3,6.7*,1,0.2,4.0,-0.3,4.5
O=C(Nc1ccc2c(c1)OCCO2)Nc1ccc2c(c1)OCO2,21.9*,9.2*,6.63*,3.1*,173.8*,2.0,9.1*
Cc1ccccc1C1=NC(c2ccc(F)cc2F)ON1 (centres undefined),1.8,-0.7,2.71,-0.9,36.4,.,.
CCCc1nn(C)c(C(=O)Nc2ccc(Cl)cc2)c1Cl,4.3,-1.9,1.42,-0.5,5.0,.,.
CC(C)N=C1NN=C(c2cccs2)CS1,12.4*,8.6*,3.5*,1.4*,103.3,0.8,11.4*
O=C(NC1CCCc2ccccc21)c1ccccn1 (centres undefined),-0.6,-0.9,.,-1.1,.,.,.
COc1ccc(Cl)cc1NC(=O)c1cc(C2CC2)on1,2.7,7.6*,.,-1.2,.,-0.1,5.3
COCC(=O)N/N=C\c1cccc(OC)c1OC/C=C/c1ccccc1,2.0,-1.5,.,-1.4,.,.,.
CSc1ccc(CNC(=O)Cc2ccc(NC(=O)C3=C(C)OCCS3)cc2)cc1,7.7,7.1*,.,0.2,.,0.9,6.5*
COc1ncc(-c2cc(C(C)=O)c3n(c2=O)CCC3)c(OC)n1,2.5,-1.0,.,-1.0,.,.,.
CCCCCCCCN1CCS(=O)(=O)N(Cc2ccc(C(F)(F)F)cc2)C(C(=O)OC)C1 (centres undefined),-0.7,-2.0,.,-1.4,.,.,.
c1csc(-c2ccc(N3CCOCC3)nn2)c1,13.2*,6.6*,.,0.0,.,1.4,5.8*
COc1ccc(Cn2ccc3ccc(-c4ccc5ccn(C(=O)C6CCC6)c5c4)cc32)cc1,5.6,-1.9,.,-0.1,.,.,.
N#Cc1cnn2c(N)c(-c3ccc(Cl)cc3)cnc12,2.0,-1.1,0.85,-0.9,25.2,.,.
COc1ccc(-c2ncncc2-c2ccc(OC)c(OC)c2)c(O)c1,0.8,1.1,.,-1.6,.,.,.
Cc1cc(C)n2cc(-c3ccc(Cl)cc3)c(C(=O)O)c2n1,8.4,10.3*,2.14,1.4*,62.6,0.8,9.3*
Cc1ccc(C(=O)Nc2cnc3ccccc3c2)cc1,-12.0,-3.3,0.71,-2.4,-30.7,.,.
SMILES,hgDAF12 agonist,hcDAF-12 act,NF-kB neuron act,ssDAF12 agonist,APP 5'UTR act,LXRb hcDAF ctr,hcDAF12 conf
Cn1c(=NN=Cc2ccccc2OCCO)sc2ccccc21,9.5,7.8*,.,1.7*,.,0.4,7.9*
CCOC(=O)c1sc(NC(=O)c2ccc(C)o2)nc1C,10.6*,8.8*,3.2,0.3,85.1,1.1,8.6*
O=C(c1ccccc1C(=O)N1CCN(c2ccccc2)CC1)N1CCN(c2ccccc2)CC1,-1.8,-1.9,0.84,-0.3,-5.6,.,.
Cn1cccc1C(=O)OCc1csc(-c2ccccc2)n1,15.5*,15.7*,5.75*,3.1*,149.6*,1.8,16.9*
O=[N+]([O-])c1cnc2ccccc2c1Sc1ccccc1,0.6,2.7,.,-0.8,.,.,.
CN1CCN(c2ccc(NC(=O)COc3ccccc3[N+](=O)[O-])cc2)CC1,-0.4,-0.5,0.85,-0.8,-0.8,.,.
COC(=O)[C@@]12CCCCC3=C1N(CCC3)C(=O)[C@H]2CC(=O)N1CCN(C(=O)C2CC2)CC1,2.0,-1.2,.,-1.0,.,.,.
O=C(OCc1cn(Cc2ccccc2)nn1)N1CCOCC1,1.6,-2.1,.,-1.1,.,.,.
Clc1ccccc1C1SCC2Nc3ccccc3CN21 (centres undefined),4.9,7.1*,1.09,-0.3,28.4,0.0,7.1*
O=C1C[C@@H](c2ccccc2)N=C2N(CC3CC3)C/C(=C/c3ccccc3)N12,0.3,-4.0,.,-2.2,.,.,.
C[C@H]1COc2cc(F)ccc2S(=O)(=O)N1C,-1.0,-2.2,.,-2.0,.,.,.
CCOC(=O)c1c(NC(=O)CN2CCN(c3ccc(Cl)cc3)CC2)sc(C)c1C,2.3,-0.5,1.14,-1.1,13.2,.,.
O=C(CCSCc1ccccc1)Nc1ccc2c(c1)OCCO2,7.0,0.5,1.45,-1.0,4.3,.,.
COc1cccc(-c2ccc(NC(=O)C3CCCN(Cc4cc(C)[nH]n4)C3)cc2)c1 (centres undefined),3.3,7.0*,.,-0.5,.,-0.2,0.0
COc1ccc(NC(=O)CSc2nnc(-c3n[nH]c4c3CCC4)n2N)cc1,0.3,-0.7,.,-1.5,.,.,.
Cc1ccsc1C(=O)OCc1csc(-c2ccccc2)n1,16.3*,13.2*,9.41*,2.7*,195.3*,1.1,13.8*
Cc1cc(C)nc(Nc2nc3ccccc3o2)n1,4.8,0.6,.,-1.2,.,.,.
COC(=O)c1cn(CCOc2ccccc2)c2ccccc12,5.9,6.7*,1.85,1.3*,27.8,0.2,3.2

# Bioassay records as filed in PubChem BioAssay.
